Reference: PubChem BioAssay AID1159580 (chemical genetic matrix, 2015)
Hit rate of the full screen: of about 5,500 compounds, about 2,000 (36%) were called active. Not shown: some 18% with an inconclusive outcome. Cut-off read from the data, not from the text of the source: active = normalized growth mostly below about 0.91 (no sharp cut-off); inconclusive = no clear call, values can overlap the other calls; inactive = mostly above about 0.92. The list shows a part of the results.

Test: chemical genetic growth profiling, strain panel (AID 1159580);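 note: tested at 20 µM; growth read once vehicle control cultures reached saturation at 30 °C; 1 = growth at the plate median or of vehicle wells; lower values mean less growth of the strain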
Details: S. cerevisiae deletion strains, growth OD
[1] = locus YAL013W, strain DEP1, stronger effect = lower value
[2] = locus YBR229C, strain ROT2, stronger effect = lower value
[3] = locus YDL101C, strain DUN1, stronger effect = lower value
[4] = locus YDR150W, strain NUM1, stronger effect = lower value
[5] = locus YEL061C, strain CIN8, stronger effect = lower value
[6] = locus YGR078C, strain PAC10, stronger effect = lower value
[7] = locus YHR030C, strain SLT2, stronger effect = lower value
[8] = locus YHR087W, strain rtc3, stronger effect = lower value
[9] = locus YJR043C, strain POL32, stronger effect = lower value
[10] = locus YJR075W, strain HOC1, stronger effect = lower value
[11] = locus YLR039C, strain RIC1, stronger effect = lower value
[12] = locus YLR058C, strain SHM2 (second series), stronger effect = lower value
[13] = locus YLR085C, strain ARP6, stronger effect = lower value
[14] = locus YLR262C, strain YPT6, stronger effect = lower value
[15] = locus YML094W, strain GIM5, stronger effect = lower value
[16] = locus YMR219W, strain ESC1, stronger effect = lower value
[17] = locus YMR263W, strain SAP30, stronger effect = lower value
[18] = locus YNL128W, strain TEP1, stronger effect = lower value
[19] = locus YNL153C, strain GIM3, stronger effect = lower value
[20] = locus YNL298W, strain CLA4 (second series), stronger effect = lower value
[21] = locus YNL322C, strain KRE1, stronger effect = lower value
[22] = locus YNR030W, strain Alg12, stronger effect = lower value
[23] = locus YPL055C, strain LGE1, stronger effect = lower value
[24] = locus YPL241C, strain CIN2, stronger effect = lower value
[25] = locus YPR135W, strain CTF4, stronger effect = lower value

Measured: normalized growth

Clc1ccc(Sc2ncnc3ccsc23)cc1
inactive: [3] 0.959 | [4] 0.911 | [11] 0.941 | [14] 1.1 | [17] 0.94 | [18] 0.934
active: [1] 0.919 | [2] 0.893 | [5] 0.81 | [6] 0.885 | [7] 0.502 | [8] 0.809 | [9] 0.866 | [10] 0.768 | locus YKL190W, strain CNB1, stronger effect = lower value 0.863 | [12] 0.877 | [13] 0.352 | [15] 0.814 | [16] 0.885 | [19] 0.924 | [20] 0.777 | [21] 0.922 | [22] 0.705 | locus YOL006C, strain TOP1, stronger effect = lower value 0.516 | [23] 0.682 | [24] 0.66 | [25] 0.451

Clc1ccc(SCc2ccsc2-c2ncns2)cc1
inactive: locus YAR019C, strain CDC15, stronger effect = lower value 0.98 | locus YBL105C, strain PKC1, stronger effect = lower value 0.968 | locus YBR135W, strain CKS1, stronger effect = lower value 0.967 | locus YBR136W, strain MEC1, stronger effect = lower value 0.968 | locus YBR160W, strain CDC28, stronger effect = lower value 0.975 | locus YDL017W, strain CDC7, stronger effect = lower value 0.97 | locus YDL028C, strain MPS1, stronger effect = lower value 0.971 | [3] 0.954 | locus YDL108W, strain KIN28, stronger effect = lower value 0.967 | locus YDL132W, strain cdc53, stronger effect = lower value 0.968 | locus YDL214C, strain PRR2, stronger effect = lower value 0.965 | locus YDR052C, strain DBF4, stronger effect = lower value 0.976 | locus YDR054C, strain cdc34, stronger effect = lower value 0.964 | locus YDR226W, strain ADK1, stronger effect = lower value 0.968 | locus YDR477W, strain SNF1, stronger effect = lower value 0.951 | locus YER123W, strain YCK3, stronger effect = lower value 0.897 | locus YER133W, strain GLC7, stronger effect = lower value 0.961 | locus YFL009W, strain cdc4, stronger effect = lower value 0.964 | locus YFL029C, strain CAK1, stronger effect = lower value 0.969 | locus YFR003C, strain YPI1, stronger effect = lower value 0.967 | locus YFR019W, strain FAB1, stronger effect = lower value 0.906 | locus YFR028C, strain CDC14, stronger effect = lower value 0.96 | locus YGR040W, strain KSS1, stronger effect = lower value 0.946 | locus YGR052W, strain FMP48, stronger effect = lower value 1.04 | locus YGR092W, strain DBF2, stronger effect = lower value 0.914 | [7] 0.933 | locus YHR079C, strain IRE1, stronger effect = lower value 0.958 | locus YHR082C, strain KSP1, stronger effect = lower value 1 | locus YHR205W, strain SCH9, stronger effect = lower value 0.923 | locus YIL147C, strain SLN1, stronger effect = lower value 0.973 | locus YJL095W, strain BCK1, stronger effect = lower value 0.972 | locus YJL128C, strain PBS2, stronger effect = lower value 0.961 | locus YJL157C, strain FAR1, stronger effect = lower value 0.963 | locus YJR016C, strain ILV3, stronger effect = lower value 0.977 | locus YJR066W, strain TOR1 (second series), stronger effect = lower value 0.933 | locus YJR066W, strain TOR1, stronger effect = lower value 0.955 | locus YKL048C, strain ELM1, stronger effect = lower value 0.971 | locus YKL067W, strain YNK1, stronger effect = lower value 0.972 | locus YKL101W, strain HSL1, stronger effect = lower value 0.976 | locus YKL193C, strain SDS22, stronger effect = lower value 0.969 | locus YKL203C, strain TOR2, stronger effect = lower value 0.992 | locus YLR113W, strain HOG1, stronger effect = lower value 0.923 | locus YLR133W, strain CKI1, stronger effect = lower value 0.973 | locus YLR403W, strain SFP1, stronger effect = lower value 0.927 | locus YML070W, strain DAK1, stronger effect = lower value 0.963 | locus YMR001C, strain CDC5, stronger effect = lower value 0.968 | locus YMR205C, strain PFK2 (second series), stronger effect = lower value 0.955 | locus YMR277W, strain FCP1, stronger effect = lower value 0.973 | locus YNL006W, strain LST8, stronger effect = lower value 0.969 | locus YNL020C, strain ARK1, stronger effect = lower value 0.975 | locus YNL161W, strain CBK1, stronger effect = lower value 0.972 | locus YNL183C, strain NPR1, stronger effect = lower value 0.947 | locus YNL207W, strain RIO2, stronger effect = lower value 0.981 | locus YNL222W, strain SSU72, stronger effect = lower value 0.977 | locus YNL307C, strain MCK1 (second series), stronger effect = lower value 0.948 | locus YOL078W, strain AVO1, stronger effect = lower value 0.975 | locus YOL136C, strain PFK27, stronger effect = lower value 0.966 | locus YOR061W, strain CKA2, stronger effect = lower value 0.947 | locus YOR119C, strain RIO1, stronger effect = lower value 0.958 | locus YOR231W, strain MKK1, stronger effect = lower value 0.964 | locus YOR329C, strain SCD5, stronger effect = lower value 0.975 | locus YPL031C, strain PHO85, stronger effect = lower value 0.947 | locus YPL153C, strain RAD53, stronger effect = lower value 0.958 | locus YPL204W, strain HRR25, stronger effect = lower value 0.934 | locus YPL209C, strain IPL1, stronger effect = lower value 0.972 | locus YPL256C, strain CLN2, stronger effect = lower value 0.916 | locus YPR025C, strain CCL1, stronger effect = lower value 0.968 | locus YPR106W, strain ISR1, stronger effect = lower value 0.977 | locus YPR111W, strain DBF20, stronger effect = lower value 0.971 | strain NNK1, stronger effect = lower value 0.974 | strain TSCII, stronger effect = lower value 0.968

O=c1[nH]cnc2ccsc12
inactive: [1] 1.01 | [2] 1.02 | locus YCL061C, strain MRC1, stronger effect = lower value 0.998 | [3] 1 | [4] 1.03 | [5] 1.02 | [6] 0.998 | [7] 1.05 | [8] 1 | [9] 0.996 | [10] 1.03 | [11] 0.985 | [12] 1.03 | [13] 1.04 | [14] 0.982 | [15] 1.03 | [16] 1.01 | [17] 1.04 | [18] 1.02 | [19] 1.02 | [20] 1.01 | [21] 0.993 | [22] 1.01 | [23] 1.09 | [24] 1.02 | [25] 1.34
